An excerpt weighted towards active compounds, which were near 14% of everything screened.
A350 fluor: qHTS Assay for Spectroscopic Profiling in A350 Spectral Region; Compound autofluorescence, 340/450 nm, Alexa 350 dye-equivalents; stronger effect = higher value; max dye-equivalent concentration, M; 11% of 59,000 active; in the data active = max dye-equivalent concentration above about 10 nM; inconclusive = mostly about 1.1 nM to 9.6 nM
HADH2 inhib: qHTS Assay for Inhibitors of HADH2 (Hydroxyacyl-Coenzyme A Dehydrogenase, Type II); 3.4% of 73,000 active; Potency, µM (top dose mostly 57.1 µM), inactives show at the top dose activity change, negative = inhibition, usual class: inhibitors; recombinant HADH2, NADH fluorescence, beta-hydroxybutyryl-CoA; AID 886, 2007; note: potency is the fitted concentration of half-maximal effect; % is set by controls: 0 for no effect and ±100 for the full control effect; nearly all actives have a fitted effect of over 60% in size
Target sequence (Q99714 whole entry, looked up, one chain of several): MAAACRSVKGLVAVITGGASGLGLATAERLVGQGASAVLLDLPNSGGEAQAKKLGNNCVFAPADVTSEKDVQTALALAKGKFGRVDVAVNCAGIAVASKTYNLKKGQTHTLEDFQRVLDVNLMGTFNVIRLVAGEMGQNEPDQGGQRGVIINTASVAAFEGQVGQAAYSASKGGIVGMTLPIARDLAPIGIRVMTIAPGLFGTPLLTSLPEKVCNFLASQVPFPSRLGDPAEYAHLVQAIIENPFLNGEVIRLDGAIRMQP
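E. coli-expressed His-tagged HADH2 tested at 20 nM in alkaline Tris buffer (pH 9.0); oxidation of 90 uM beta-hydroxybutyryl-CoA with 1 mM NAD+ tracked fluorimetrically for 4 min.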
CRE Fsk mod: Cell signaling CRE-BLA (Fsk stim). Potency, µM (titrated, usually from 38.2 µM), without a hit: at the top dose activity change, negative = inhibition, most hits filed as activators. AID 662, 2007. 2.5% of 71,000 active. CHO CRE-bla reporter (cAMP response element driving beta-lactamase), forskolin EC10, beta-lactamase ratio; active = well fitted activation curve with a large enough effect in the signal ratio, with a control signal flat, not every such curve was filed as active; inconclusive = small, poorly fitted or top-dose-only effect, or effect the other way, or a change in a side signal; the % refers to the signal ratio; note: potency is the fitted concentration of half-maximal effect; % of control where 0% means no effect
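AC50 values, positive or negative, reflect shifts in EC10 NKH 477-induced CRE-bla reporter activity in CHO cells. Incubation lasted 3 h at 37 °C before CCF4 substrate (2 h, room temperature) and ratiometric 460/530 nm reading.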
AID923: qHTS Assay for Allosteric/Competitive Inhibitors of Caspase-1: Spectroscopic Profiling in AFC Spectral Region | 1.1% of 75,000 active | Potency, µM (highest dose often 57.5 µM), without a hit: at the highest dose fluorescence increase, actives largely listed as activators | compound fluorescence, AFC spectral region (405/520 nm); note: potency is the fitted concentration of half-maximal effect; 0% is about no effect
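Compound autofluorescence profiled at 405 nm ex/520 nm em during kinetic caspase 1 run (50 nM enzyme, 5 uM Ac-WEHD-AFC, HEPES pH 7.5, 10 mM DTT). Titration up to 57 uM; baseline from regression intercept, normalized to AFC standard curve.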
HSD17B inh: qHTS Assay for Inhibitors of HSD17B4, hydroxysteroid (17-beta) dehydrogenase 4 | 3-hydroxyacyl-CoA dehydrogenase type-2 (Homo sapiens), Q99714 | recombinant HSD17B10, NADH fluorescence kinetic | Potency, µM (series often up to 57.1 µM), for the others: at the top dose activity change, negative = inhibition, hits mostly inhibitors | 7.6% of 75,000 active;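 note: the protocol describes HADH2 (HSD17B10) and not the HSD17B4 of the title; potency is the fitted concentration of half-maximal effect; % is set by controls: 0 for no effect and ±100 for the full control effect; nearly all actives have a fitted effect of over 70% in size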
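His-tagged E. coli-expressed HADH2 at 20 nM in 100 mM Tris-HCl pH 9.0 with 0.01 % Tween-20, preincubated 15 min with compound at room temperature. Reaction with 1 mM NAD+ and 90 uM beta-hydroxybutyryl coenzyme A; NADH fluorescence (360/450 nm) read kinetically over 4 min, last minus first point.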
4-MU autofl: qHTS Assay for Spectroscopic Profiling in 4-MU Spectral Region. compound autofluorescence, 340/450 nm, 4-MU equivalents; stronger effect = higher value. max dye-equivalent concentration, M. 11% of 59,000 active; in the data active = max dye-equivalent concentration above about 10 nM; inconclusive = mostly about 1.1 nM to 9.6 nM
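Compounds in 100 mM Tris, pH 8.0, sat 15 min at room temperature before fluorescence was read at 340 nm excitation/450 nm emission; a per-plate six-point 4-MU standard curve converted signals to dye-equivalent concentration at each compound concentration.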
CHO tox 24h: Cell Viability - CRE-beta lactamase CHO cell - 24 hr assay. shares compounds with CRE Fsk mod. CRE-bla CHO viability, ATP luminescence, 24 h. activity, negative = viability loss, % at 46.1 µM. 120 tested, under 10 active. AID 905, 2007
CHO via 40h: Cell Viability - CRE-beta lactamase CHO cell - 40 hr assay; 120 tested, under 10 active; shares compounds with CRE Fsk mod; CRE-bla CHO viability, ATP luminescence, 40 h; Potency, µM, without a hit: max response, actives largely listed as inhibitors; AID 906, 2007
CREB luc CRC: Confirmation Concentration-Response Assay for Cell signaling CRE-BLA (Fsk stim) - HEK293 CREB Luciferase. shares compounds with CRE Fsk mod. HEK293 CRE-luc2P, NKH477 EC10 potentiation, luminescence, 4 h. Potency, µM (series often up to 38.3 µM), without a hit: at the top dose activity, positive = activation, most hits filed as activators. 80% of 120 active
* hit, by the source's call; [ ] = remark or other dose. Unless noted, calls come from the whole dose curve; as a rule, active = well fitted curve in the direction sought with a large enough effect; inconclusive = small, poorly fitted or top-dose-only effect, or another doubt; inactive = no such curve, though single readings can be large; an effect the other way counts as inactive or inconclusive.

`COC(=O)c1ccc(CSc2nc3c(cnn3-c3ccc(F)cc3)c(=O)[nH]2)o1` gave A350 fluor inconclusive, HADH2 inhib inconclusive, CRE Fsk mod 12.6µM*, AID923 2.8%, HSD17B inh inconclusive, 4-MU autofl inactive, CHO tox 24h -3.5, CHO via 40h -18.3% and CREB luc CRC 5.01µM*.
Screening CC1CCC/C(=C\Nc2ccccc2C(=O)O)C1=O (centres undefined) returned A350 fluor 1.87e-08M*, HADH2 inhib inconclusive, CRE Fsk mod -13.1%, AID923 2.1%, HSD17B inh 31.6µM* and 4-MU autofl 1.63e-08M*.
Screening CCOC(=O)C1CCCN(C(=O)c2cnn3c(C(F)F)cc(-c4ccc(C)cc4)nc23)C1 (centres undefined) returned A350 fluor 3.44e-08M*, HADH2 inhib -0.2%, CRE Fsk mod inconclusive, AID923 9.8%, HSD17B inh 25.1µM* and 4-MU autofl 3.97e-08M*.
For Cc1ccc(CCCC(=O)O)cc1C the results were A350 fluor inactive, HADH2 inhib -2.0%[11.4 µM], CRE Fsk mod -0.9%[7.6 µM], AID923 1.1%[11.5 µM], HSD17B inh 6.3%[11.4 µM] and 4-MU autofl inactive.
`Cc1cc(NC(=O)c2cnn3c(C(F)F)cc(C4CC4)nc23)no1` gave A350 fluor inconclusive, HADH2 inhib 12.6%, CRE Fsk mod inconclusive, AID923 -2.7%, HSD17B inh inconclusive and 4-MU autofl inconclusive.
Cc1cc(NC(=O)CCS(=O)(=O)c2nc(-c3ccccc3)cc(C(F)(F)F)n2)no1 was read as A350 fluor inactive, HADH2 inhib -27.6%, CRE Fsk mod inconclusive, AID923 0.6%, HSD17B inh -24.5% and 4-MU autofl inactive.
C=CCN1C(=O)c2oc3ccccc3c(=O)c2C1c1ccc(O)c(OC)c1 (centres undefined) was read as CHO tox 24h 6.0, CHO via 40h -6.4% and CREB luc CRC 12.6µM*.
Screening Cn1c(SCC(=O)N2CCOCC2)nc2sc3c(c2c1=O)CCCC3 returned A350 fluor inactive, HADH2 inhib 4.6%, CRE Fsk mod 15.4%, AID923 1.5%, HSD17B inh 0.9%, 4-MU autofl inactive, CHO tox 24h -6.9, CHO via 40h -17.4% and CREB luc CRC 3.55µM*.
For O=C(c1cnn2c(C(F)F)cc(C3CC3)nc12)N1CCc2ccccc2C1 the results were A350 fluor inconclusive, HADH2 inhib 6.4%, CRE Fsk mod inconclusive, AID923 -1.0%, HSD17B inh 3.1% and 4-MU autofl inconclusive.
CCc1nc(SCC(=O)Nc2ccc3c(c2)OCCO3)c2oc3ccccc3c2n1 was read as A350 fluor inactive, HADH2 inhib 17.4%, CRE Fsk mod 0.398µM*, AID923 0.1%, HSD17B inh -11.2%, 4-MU autofl inactive, CHO tox 24h inconclusive, CHO via 40h 31.6µM* and CREB luc CRC 3.98µM*.
Screening CCCCCOC(=O)c1[nH]c2c(c1C)C(=O)CC(c1ccco1)C2 (centres undefined) returned HADH2 inhib -3.5%, CRE Fsk mod 0.0794µM*, AID923 -0.1%, HSD17B inh -14.4%, CHO tox 24h -22.2, CHO via 40h -26.7% and CREB luc CRC -16.5%.
